According to PubChem BioAssay (NCI):
Compounds without any hit were thinned out: in the full panel of roughly 83,000, 20% have a hit.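 Growth was measured after 48 h exposure to one concentration of compound in 96-well plates. Values under 10 count as active.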 Calls of active or inactive are those of the source.

How the values were obtained:
Test in all cases: NCI-60 one-dose screen, 48 h (100 = growth as untreated, 0 = no growth, -100 = all killed)
Details in all cases: 10 µM unless noted
SR leukemia = tested on: SR leukemia
RPMI-8226 leukemia = tested on: RPMI-8226 leukemia
OVCAR-8 ovarian = tested on: OVCAR-8 ovarian
OVCAR-5 ovarian = tested on: OVCAR-5 ovarian
SK-OV-3 ovarian = tested on: SK-OV-3 ovarian
IGROV1 ovarian = tested on: IGROV1 ovarian
OVCAR-3 ovarian = tested on: OVCAR-3 ovarian
HS 578T breast = tested on: HS 578T breast
NCI/ADR-RES ovarian = tested on: NCI/ADR-RES ovarian
T-47D breast = tested on: T-47D breast
BT-549 breast = tested on: BT-549 breast
SW-620 colon = tested on: SW-620 colon
MCF7 breast = tested on: MCF7 breast
HCT-116 colon = tested on: HCT-116 colon
HCC-2998 colon = tested on: HCC-2998 colon
KM12 colon = tested on: KM12 colon
MDA-MB-468 breast = tested on: MDA-MB-468 breast
OVCAR-4 ovarian = tested on: OVCAR-4 ovarian
MDA-MB-435 melanoma = tested on: MDA-MB-435 melanoma

Measured: growth

COc1ccc(C(=O)/C=C/c2ccc(Oc3nc(Nc4ccc(F)cc4)nc(N(C)C)n3)c(OC)c2)cc1
inactive: SR leukemia 12.2% | OVCAR-8 ovarian 37.9% | OVCAR-5 ovarian 82.6% | SK-OV-3 ovarian 94.4% | IGROV1 ovarian 63.1% | OVCAR-3 ovarian 57.2% | HS 578T breast 58.3% | NCI/ADR-RES ovarian 40% | T-47D breast 19.7% | SW-620 colon 12.4% | MCF7 breast 15.6% | HCC-2998 colon 100% | KM12 colon 70.2% | MDA-MB-468 breast 40.6%
active: RPMI-8226 leukemia 4.01% | BT-549 breast -4.17% | HCT-116 colon 0.959%

COc1ccc(/C=C/c2nc3ccccc3nc2Nc2cccc(C)c2)cc1
inactive: SR leukemia 85.8% | RPMI-8226 leukemia 95.7% | OVCAR-8 ovarian 98% | OVCAR-5 ovarian 108% | OVCAR-4 ovarian 91.6% | IGROV1 ovarian 82.1% | OVCAR-3 ovarian 104% | HS 578T breast 92.3% | NCI/ADR-RES ovarian 105% | T-47D breast 77.7% | BT-549 breast 99.9% | MDA-MB-435 melanoma 98.3% | SW-620 colon 95.3% | MCF7 breast 67.3% | HCT-116 colon 87.3% | HCC-2998 colon 116% | KM12 colon 97.2% | MDA-MB-468 breast 101%

Cn1cc(-c2cc3nc(-c4cn(C)c5ncc(Br)cc45)cc(N)n3n2)c2cc(Cl)ccc21
active: SR leukemia -28.1% | RPMI-8226 leukemia -4.61% | OVCAR-8 ovarian -54.4% | OVCAR-5 ovarian -81.4% | SK-OV-3 ovarian -69.2% | IGROV1 ovarian -73.1% | OVCAR-3 ovarian -54.4% | HS 578T breast -36.1% | NCI/ADR-RES ovarian -58.4% | T-47D breast -62% | BT-549 breast -78.8% | MDA-MB-435 melanoma -88.4% | SW-620 colon -81.5% | HCT-116 colon -89.3% | HCC-2998 colon -99.1% | KM12 colon -58.5% | MDA-MB-468 breast -88.5%

NS(=O)(=O)c1ccc(N=Nc2c(O)n(CC(=O)Nc3ccccc3)c3ccccc23)cc1
active: MDA-MB-435 melanoma 9.55% | SW-620 colon -17.4% | HCT-116 colon -45.3%
inactive: SR leukemia 18.5% | RPMI-8226 leukemia 42.7% | OVCAR-8 ovarian 11.3% | OVCAR-5 ovarian 74.5% | SK-OV-3 ovarian 25.2% | IGROV1 ovarian 38.9% | OVCAR-3 ovarian 20.8% | HS 578T breast 52% | NCI/ADR-RES ovarian 64.3% | T-47D breast 60.8% | BT-549 breast 25.5% | MCF7 breast 14.9% | HCC-2998 colon 12.9% | KM12 colon 13.9% | MDA-MB-468 breast 36.5%

CC12CC[C@@H]3[C@]4(C)COC(c5cn[nH]c5-c5cccc(Br)c5)O[C@@H]4CC[C@@]3(C)[C@@H]1CC(C1=CCOC1=O)O2 (some centres undefined)
active: BT-549 breast -3.03%
inactive: SR leukemia 28% | RPMI-8226 leukemia 13.2% | OVCAR-8 ovarian 31% | OVCAR-5 ovarian 76.8% | OVCAR-4 ovarian 25.4% | IGROV1 ovarian 48.7% | OVCAR-3 ovarian 40.6% | HS 578T breast 51.5% | NCI/ADR-RES ovarian 25.3% | T-47D breast 17.7% | MDA-MB-435 melanoma 36.1% | SW-620 colon 48.5% | HCT-116 colon 15.3% | HCC-2998 colon 35.6% | KM12 colon 13.5% | MDA-MB-468 breast 17.4%

CC(C)c1sc(NC(=O)c2cc(NC(=O)c3cc(NC(=O)c4nccn4C)cn3C)cn2C)nc1C(=O)NCCCN(C)C
inactive: SR leukemia 17.5% | RPMI-8226 leukemia 104% | OVCAR-8 ovarian 81.2% | OVCAR-5 ovarian 105% | OVCAR-4 ovarian 75.3% | IGROV1 ovarian 82.5% | OVCAR-3 ovarian 70.9% | HS 578T breast 90.3% | NCI/ADR-RES ovarian 111% | T-47D breast 75.8% | BT-549 breast 57.7% | MDA-MB-435 melanoma 70.9% | MCF7 breast 69.7% | HCT-116 colon 44.2% | HCC-2998 colon 84.3% | KM12 colon 111%

C#CCOc1cc(N(CC)CC)ccc1C(C(=O)NC(C)(C)C)N(C(=O)C1CCc2cc(F)ccc2O1)c1ccccc1F (centres undefined)
inactive: SR leukemia 16.3% | RPMI-8226 leukemia 18% | OVCAR-8 ovarian 31.7% | OVCAR-5 ovarian 57.7% | SK-OV-3 ovarian 39.6% | IGROV1 ovarian 54% | OVCAR-3 ovarian 33.1% | HS 578T breast 68.7% | NCI/ADR-RES ovarian 42.5% | T-47D breast 30.2% | BT-549 breast 40.3% | MDA-MB-435 melanoma 35.9% | SW-620 colon 42.1% | MCF7 breast 16.6% | HCT-116 colon 20.5% | HCC-2998 colon 73.2% | KM12 colon 18.8% | MDA-MB-468 breast 25.5%

Cc1ccc(NC(=O)CN2CCN(c3ncnc4c3cnn4-c3ccccc3)CC2)cc1
inactive: SR leukemia 52.6% | RPMI-8226 leukemia 75.8% | OVCAR-8 ovarian 71.4% | OVCAR-5 ovarian 98% | OVCAR-4 ovarian 82.9% | IGROV1 ovarian 81.3% | OVCAR-3 ovarian 103% | HS 578T breast 77.7% | NCI/ADR-RES ovarian 79.5% | T-47D breast 78.9% | BT-549 breast 85% | SW-620 colon 99.9% | MCF7 breast 74.2% | HCT-116 colon 76.3% | HCC-2998 colon 102% | KM12 colon 89.9% | MDA-MB-468 breast 87.1%

CN(C)c1ccnc(CNCCSC2(c3ccc(C(F)(F)F)cc3)c3ccccc3CCc3ccccc32)c1
active: SR leukemia -50.9% | RPMI-8226 leukemia -47.8% | OVCAR-8 ovarian -87.3% | OVCAR-5 ovarian -22.7% | SK-OV-3 ovarian -17.4% | IGROV1 ovarian -5.42% | OVCAR-3 ovarian -36.5% | HS 578T breast -23.4% | NCI/ADR-RES ovarian -73.9% | T-47D breast -55.8% | BT-549 breast -15.2% | MDA-MB-435 melanoma -80.6% | SW-620 colon -66% | MCF7 breast -72% | HCT-116 colon -82.5% | HCC-2998 colon -91.6% | KM12 colon -66.3% | MDA-MB-468 breast -87.6%

Cc1cc2nc3c4ccccc4n(CCCN(C)C)c3nc2cc1C
active: SR leukemia 3.07% | RPMI-8226 leukemia -26.1% | OVCAR-8 ovarian 6.13% | OVCAR-5 ovarian 9.07% | SK-OV-3 ovarian 8.14% | IGROV1 ovarian -10.5% | OVCAR-3 ovarian -14.2% | HS 578T breast -10.7% | NCI/ADR-RES ovarian 1.96% | T-47D breast -10.7% | BT-549 breast -78.2% | MDA-MB-435 melanoma -93% | SW-620 colon -16.3% | MCF7 breast -30% | HCT-116 colon 3.73% | HCC-2998 colon -81.4% | KM12 colon -8.99% | MDA-MB-468 breast -56.9%

COc1ccc(-c2ccnc(SCc3cc4ccccc4[nH]c3=O)n2)cc1OC
inactive: SR leukemia 40.3% | RPMI-8226 leukemia 45% | IGROV1 ovarian 10.9% | OVCAR-3 ovarian 20.7% | MDA-MB-435 melanoma 14.8% | SW-620 colon 48.8% | KM12 colon 33.7%
active: OVCAR-8 ovarian 0.24% | OVCAR-5 ovarian -41% | SK-OV-3 ovarian -69.7% | HS 578T breast -23.6% | NCI/ADR-RES ovarian -40.7% | T-47D breast -5.29% | BT-549 breast -58.3% | HCT-116 colon 2.06% | HCC-2998 colon 5.44% | MDA-MB-468 breast -8.96%

COc1ccc2[nH]cc(-c3nnc(N)nc3-c3cn(C)c4ncc(Br)cc34)c2c1
inactive: SR leukemia 49.6% | RPMI-8226 leukemia 74.5% | OVCAR-8 ovarian 75.8% | OVCAR-5 ovarian 84.8% | OVCAR-4 ovarian 69.1% | IGROV1 ovarian 58.4% | OVCAR-3 ovarian 65.7% | HS 578T breast 55.7% | NCI/ADR-RES ovarian 83.5% | T-47D breast 62.5% | BT-549 breast 64.1% | MDA-MB-435 melanoma 81.9% | MCF7 breast 68.7% | HCT-116 colon 79.6% | HCC-2998 colon 80.2% | KM12 colon 75.5% | MDA-MB-468 breast 42.9%

CC12CC[C@@H]3[C@]4(C)COC(c5c(F)cccc5F)O[C@@H]4CC[C@@]3(C)[C@@H]1CC(C1=CCOC1=O)O2 (some centres undefined)
inactive: SR leukemia 55.6% | RPMI-8226 leukemia 40.4% | OVCAR-8 ovarian 59.8% | OVCAR-5 ovarian 85.6% | SK-OV-3 ovarian 77.2% | IGROV1 ovarian 79.1% | OVCAR-3 ovarian 88.1% | HS 578T breast 81.2% | NCI/ADR-RES ovarian 59% | T-47D breast 55% | BT-549 breast 48.3% | SW-620 colon 100% | MCF7 breast 58.4% | HCT-116 colon 49.1% | HCC-2998 colon 76.7% | KM12 colon 72.6% | MDA-MB-468 breast 52.1%

CCCSc1nc(Nc2ccc(S(N)(=O)=O)cc2)c(C#N)c(-c2cc(OC)c(OC)c(OC)c2)n1
inactive: OVCAR-8 ovarian 10.2% | OVCAR-5 ovarian 58.5% | SK-OV-3 ovarian 64.9% | IGROV1 ovarian 34.9% | OVCAR-3 ovarian 24.6% | HS 578T breast 30.7% | NCI/ADR-RES ovarian 15.1% | BT-549 breast 16.5% | MDA-MB-435 melanoma 23% | SW-620 colon 30% | HCT-116 colon 11.4% | HCC-2998 colon 43.6% | KM12 colon 12.7% | MDA-MB-468 breast 30.5%
active: SR leukemia 6.66% | RPMI-8226 leukemia 3.5% | T-47D breast -11.4%

CCCSc1nc(Nc2ccc(S(N)(=O)=O)cc2)c(C#N)c(-c2ccc(Cl)cc2)n1
active: OVCAR-4 ovarian 7.47% | HCT-116 colon -67.1% | HCC-2998 colon 8.65%
inactive: SR leukemia 18.5% | RPMI-8226 leukemia 11.2% | OVCAR-8 ovarian 15.2% | OVCAR-5 ovarian 61.1% | IGROV1 ovarian 43% | OVCAR-3 ovarian 31.7% | HS 578T breast 12.5% | NCI/ADR-RES ovarian 26.8% | T-47D breast 86.5% | BT-549 breast 77.7% | MDA-MB-435 melanoma 48% | SW-620 colon 37.6% | KM12 colon 41.7% | MDA-MB-468 breast 17.3%

CC1(c2cc3cc(Br)ccc3oc2=O)NC(=O)c2c(/C=C/C(=O)OC3CC4CCC3(C)C4(C)C)cccc2N1 (centres undefined)
inactive: SR leukemia 66.8% | RPMI-8226 leukemia 35.8% | OVCAR-8 ovarian 89% | OVCAR-5 ovarian 92.6% | SK-OV-3 ovarian 86.4% | IGROV1 ovarian 92.6% | OVCAR-3 ovarian 83.1% | HS 578T breast 95.8% | NCI/ADR-RES ovarian 74% | T-47D breast 46.2% | BT-549 breast 83.9% | MDA-MB-435 melanoma 99.2% | SW-620 colon 89.1% | MCF7 breast 50.6% | HCT-116 colon 53.8% | HCC-2998 colon 95.9% | KM12 colon 72.8% | MDA-MB-468 breast 13.4%

COc1ccc2c(c1)c(-c1cc(N)n3nc(-c4cn(C)c5ccccc45)cc3n1)cn2C
active: SR leukemia 6.15% | RPMI-8226 leukemia -14.5% | OVCAR-8 ovarian -94.4% | OVCAR-5 ovarian -38.8% | OVCAR-4 ovarian -64.2% | IGROV1 ovarian -40.3% | OVCAR-3 ovarian -67.4% | HS 578T breast -20.7% | T-47D breast -57.4% | BT-549 breast -22.4% | MDA-MB-435 melanoma -75.6% | SW-620 colon -58.5% | MCF7 breast -60.6% | HCT-116 colon -88.6% | HCC-2998 colon -82% | KM12 colon -60.6% | MDA-MB-468 breast -34.6%
